Measurements reported in PMC4336329 (PLoS ONE, 2015).
About 14,000 (4.5%) of roughly 310,000 compounds showed an effect of 50% or more. The effect is printed as a negative number. The entries come from a sample that favours strong results as a whole.
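Also: peak tail current of the secondary pulse compared with the same well before compound.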

These compounds were tested against human ether-à-go-go-related gene (hERG) potassium channel (human, UniProt Q12809) (assay: primary screen, population patch clamp on CHO cells stably expressing hERG; higher = less effect of the substance).
Sequence of human ether-à-go-go-related gene (hERG) potassium channel (Q12809 whole entry, looked up): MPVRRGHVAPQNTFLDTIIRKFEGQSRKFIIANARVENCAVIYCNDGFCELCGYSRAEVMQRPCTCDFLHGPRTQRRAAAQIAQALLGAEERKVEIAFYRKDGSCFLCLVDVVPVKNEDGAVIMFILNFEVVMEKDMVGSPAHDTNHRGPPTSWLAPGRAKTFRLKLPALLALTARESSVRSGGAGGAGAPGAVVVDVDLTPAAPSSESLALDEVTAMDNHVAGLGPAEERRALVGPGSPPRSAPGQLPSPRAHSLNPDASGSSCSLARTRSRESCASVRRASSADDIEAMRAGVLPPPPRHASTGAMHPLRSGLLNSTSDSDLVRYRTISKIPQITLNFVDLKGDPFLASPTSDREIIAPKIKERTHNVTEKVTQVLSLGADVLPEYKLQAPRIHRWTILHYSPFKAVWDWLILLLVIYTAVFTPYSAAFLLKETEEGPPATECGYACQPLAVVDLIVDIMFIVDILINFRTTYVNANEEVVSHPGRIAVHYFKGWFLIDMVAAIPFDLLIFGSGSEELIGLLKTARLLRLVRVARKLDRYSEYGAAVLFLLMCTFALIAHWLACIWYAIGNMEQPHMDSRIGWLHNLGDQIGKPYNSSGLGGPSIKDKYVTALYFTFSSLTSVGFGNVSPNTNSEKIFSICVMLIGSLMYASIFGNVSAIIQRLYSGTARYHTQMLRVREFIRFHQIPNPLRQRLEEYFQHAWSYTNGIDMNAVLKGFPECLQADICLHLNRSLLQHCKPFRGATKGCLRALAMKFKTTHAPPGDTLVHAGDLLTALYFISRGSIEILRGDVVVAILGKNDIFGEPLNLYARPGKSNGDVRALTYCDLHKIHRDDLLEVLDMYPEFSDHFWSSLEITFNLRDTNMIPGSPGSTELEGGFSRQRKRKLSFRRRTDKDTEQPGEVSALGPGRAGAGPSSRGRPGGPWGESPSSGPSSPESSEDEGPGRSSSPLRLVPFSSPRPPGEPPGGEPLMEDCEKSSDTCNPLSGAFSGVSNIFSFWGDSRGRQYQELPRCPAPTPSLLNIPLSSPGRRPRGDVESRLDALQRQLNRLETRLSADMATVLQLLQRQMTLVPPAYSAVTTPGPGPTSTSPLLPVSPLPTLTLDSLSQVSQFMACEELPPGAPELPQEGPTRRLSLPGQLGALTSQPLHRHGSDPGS
For CCN(CC)CCN(C(=O)c1ccc2ccccc2c1)c1nc2ccc(OC)cc2s1.Cl, the “hERG current change (%, negative = inhibition) at 10uM” value was -30%.
For CC(=O)c1ccccc1OCCCN1CCCCC1.O=C(O)C(=O)O, the “hERG current change (%, negative = inhibition) at 10uM” value was -31.8%.
With O=C1NC(Cc2ccccc2)c2nc3ccccc3c(=O)n2-c2cc(Cl)ccc21 (stereo not shown) the “hERG current change (%, negative = inhibition) at 10uM” value was 11.4%.
For O=C(NC1CCCCC1)C1CC(=O)N(CCc2ccccc2)C1 (stereo not shown), the “hERG current change (%, negative = inhibition) at 10uM” value was -7.01%.
O=C(CN1CCN(CCC(=O)Nc2ccccc2F)CC1)Nc1ccc(Cl)cc1 was tested, and the “hERG current change (%, negative = inhibition) at 10uM” value was -76.8%.
With CCOC(=O)C1(Cc2cccc(OC)c2)CCN(CC2CC=CCC2)CC1 (stereo not shown) the “hERG current change (%, negative = inhibition) at 10uM” value was -71.7%.
COc1ccccc1N(CC(=O)N1CCN(c2ccccc2)CC1)S(=O)(=O)c1ccc(C)cc1 was tested, and the “hERG current change (%, negative = inhibition) at 10uM” value was 17.5%.
In the case of O=C(O)C1CCN(C(=O)OCc2ccccc2)CC1, the “hERG current change (%, negative = inhibition) at 10uM” value is reported as 13.8%.
In the case of CC(=O)CCn1cnc([N+](=O)[O-])n1, the “hERG current change (%, negative = inhibition) at 10uM” value is reported as 23%.
With CN1C(C(=O)NCc2ccco2)CC2Cn3c(nc4ccccc43)C21 (stereo not shown) the “hERG current change (%, negative = inhibition) at 10uM” value was 10.3%.
With CCCN(CCC)CCCNC(=O)c1cn(CC)c2ccc(S(=O)(=O)N3CCOCC3)cc2c1=O the “hERG current change (%, negative = inhibition) at 10uM” value was 12.8%.
For OCCOc1ccc(CN2CCN(CCCc3ccccc3)C(CCO)C2)cc1 (stereo not shown), the “hERG current change (%, negative = inhibition) at 10uM” value was -63.3%.
In the case of CC(O)CNc1nc2sc3c(c2c(=O)n1Cc1ccco1)CCCCC3 (stereo not shown), the “hERG current change (%, negative = inhibition) at 10uM” value is reported as 4.61%.
COc1ccc(/C=C/C(=O)OCC(=O)NCc2ccco2)cc1OC was tested, and the “hERG current change (%, negative = inhibition) at 10uM” value was -72%.
In the case of CSC1=N/C(=C\c2ccc3c(c2)OCO3)C(=O)S1, the “hERG current change (%, negative = inhibition) at 10uM” value is reported as 12.3%.
In the case of CCOC(=O)CNC(=O)C1CCN(S(=O)(=O)c2ccc(-c3nn[nH]n3)cc2)CC1, the “hERG current change (%, negative = inhibition) at 10uM” value is reported as 8.58%.
In the case of O=C(NCCCNC(=O)c1ccc(F)cc1)c1ccc(F)cc1, the “hERG current change (%, negative = inhibition) at 10uM” value is reported as 7.81%.
For COc1ccc(CNC(=O)CN(C)S(=O)(=O)c2ccc(Cl)cc2)cc1, the “hERG current change (%, negative = inhibition) at 10uM” value was -20.4%.
For OCC1(Cc2ccccc2F)CCCN(CCc2ccccc2)C1 (stereo not shown), the “hERG current change (%, negative = inhibition) at 10uM” value was -74.8%.
For O=C(c1ccc2c3c(cccc13)CC2)C1CCCN(Cc2ccccn2)C1 (stereo not shown), the “hERG current change (%, negative = inhibition) at 10uM” value was -42.5%.
In the case of Cc1ccc(C)c(SCC(=O)Nc2oc(C)c3c(C)n[nH]c(=O)c23)c1, the “hERG current change (%, negative = inhibition) at 10uM” value is reported as -52.4%.
In the case of Cc1oc(-c2cc(F)ccc2F)nc1CN1CCN(C)C(=O)[C@@H]1C, the “hERG current change (%, negative = inhibition) at 10uM” value is reported as 8.32%.
In the case of CCC(=O)Nc1cccc(C(=O)/C=C/c2ccc(F)cc2)c1, the “hERG current change (%, negative = inhibition) at 10uM” value is reported as -69.1%.
For O=C(COc1ccc([N+](=O)[O-])cc1)NCCc1nc2ccccc2[nH]1, the “hERG current change (%, negative = inhibition) at 10uM” value was -56.7%.
CN(CCOc1ccc(Br)cc1)CC(O)c1ccccc1.O=C(O)C(=O)O (stereo not shown) was tested, and the “hERG current change (%, negative = inhibition) at 10uM” value was -63.1%.
CC(=O)Nc1ncc(Cc2cc(Cl)ccc2Cl)s1 was tested, and the “hERG current change (%, negative = inhibition) at 10uM” value was -1.4%.
CC1=C(C(=O)OCC2CCCO2)C(c2cccc(C(F)(F)F)c2)C2=C(CC(c3ccco3)CC2=O)N1 (stereo not shown) was tested, and the “hERG current change (%, negative = inhibition) at 10uM” value was 6.09%.
In the case of C=CCn1c(SCC(=O)Nc2c(C)n(C)n(-c3ccccc3)c2=O)nc2sc(C)c(C)c2c1=O, the “hERG current change (%, negative = inhibition) at 10uM” value is reported as -31.4%.
Cc1ccc(S(=O)(=O)N(C)C)cc1NC(=O)C(C)OC(=O)c1ccc2ccccc2n1 (stereo not shown) was tested, and the “hERG current change (%, negative = inhibition) at 10uM” value was -26.8%.
In the case of Cc1ccc(-c2cc(-c3ccccc3)no2)c(O)c1, the “hERG current change (%, negative = inhibition) at 10uM” value is reported as 17.4%.
Cc1nn(C)c(C)c1CNC(=O)Nc1cccc(Cl)c1 was tested, and the “hERG current change (%, negative = inhibition) at 10uM” value was 6.93%.
In the case of COC(=O)c1cc(Br)ccc1OC(=O)c1cccnc1, the “hERG current change (%, negative = inhibition) at 10uM” value is reported as 7.06%.
For CC(=O)c1ccc(S(=O)(=O)N2CCN(CC(=O)NC(=O)NC3CCCCC3)CC2)cc1, the “hERG current change (%, negative = inhibition) at 10uM” value was -16.8%.
With C=CCn1cc(/C=N\NC(=O)c2cc3c(ccc4ccccc43)o2)c2ccccc21 the “hERG current change (%, negative = inhibition) at 10uM” value was -4.85%.
With O=C(COC(=O)c1cccc(S(=O)(=O)N2CCOCC2)c1)Nc1ncc(Cl)cc1Cl the “hERG current change (%, negative = inhibition) at 10uM” value was -13.4%.
In the case of Fc1ccc(OCc2nc(-c3cccs3)no2)cc1, the “hERG current change (%, negative = inhibition) at 10uM” value is reported as -9.58%.
For NC(=O)CCCn1c(C(=O)c2cc(Cl)c(N)c(Cl)c2)c2ccc(C(F)(F)F)cc2[n+]1[O-], the “hERG current change (%, negative = inhibition) at 10uM” value was -41.1%.
In the case of O=C(CN1C(=O)NC(c2ccccc2)(c2ccccc2)C1=O)N1CCOCC1, the “hERG current change (%, negative = inhibition) at 10uM” value is reported as 0.969%.
With Cc1cccc(OCc2n[nH]c(=S)n2Cc2ccccc2)c1 the “hERG current change (%, negative = inhibition) at 10uM” value was 11.8%.
With CCn1c(SCC(=O)Nc2ccc(NC(=O)c3ccco3)c(OC)c2)nc2ccccc2c1=O the “hERG current change (%, negative = inhibition) at 10uM” value was -20%.
For COc1cccc(NC(=O)Nc2c(C)n(C)n(-c3ccccc3)c2=O)c1, the “hERG current change (%, negative = inhibition) at 10uM” value was 3.91%.
For Cc1ccc(C)c(OCCC(=O)OCC(=O)c2c(N)n(C)c(=O)n(C)c2=O)c1, the “hERG current change (%, negative = inhibition) at 10uM” value was -55.5%.
For O=C(Nc1cccc(S(=O)(=O)N2CCCC2)c1)c1cccc(S(=O)(=O)N2CCOCC2)c1, the “hERG current change (%, negative = inhibition) at 10uM” value was -15.5%.
CC(C(=O)Nc1cc([N+](=O)[O-])ccc1Cl)N1CCN(c2ccccc2)CC1 (stereo not shown) was tested, and the “hERG current change (%, negative = inhibition) at 10uM” value was 12.3%.
In the case of CC(O)c1nc2ccccc2n1Cc1ccccc1 (stereo not shown), the “hERG current change (%, negative = inhibition) at 10uM” value is reported as 3.15%.
OCC1OC(n2cnc3ccccc32)CC1O (stereo not shown) was tested, and the “hERG current change (%, negative = inhibition) at 10uM” value was 10.8%.
With COc1ccc(C(=O)N/C(=C\c2ccco2)C(=O)NCCN2CCOCC2)cc1 the “hERG current change (%, negative = inhibition) at 10uM” value was 8.33%.
With Cc1ccccc1C(=O)Nc1cc(S(=O)(=O)N2CCCCC2)ccc1N1CCN(C)CC1 the “hERG current change (%, negative = inhibition) at 10uM” value was -37.4%.
O=C(/C=C/c1ccco1)Nc1ccc(N2CCCC2)cc1 was tested, and the “hERG current change (%, negative = inhibition) at 10uM” value was 10.5%.
Cc1nc(C)c(-c2ccc(SCC(=O)Nc3cccc(F)c3)nn2)s1 was tested, and the “hERG current change (%, negative = inhibition) at 10uM” value was 8.66%.
For CCCCN(CC)C(=O)C1CCC(CNS(=O)(=O)c2cccc3nsnc23)CC1 (stereo not shown), the “hERG current change (%, negative = inhibition) at 10uM” value was -23.7%.
Cc1ccccc1C(=O)NC(C(N)=O)P(=O)(OC(C)C)OC(C)C (stereo not shown) was tested, and the “hERG current change (%, negative = inhibition) at 10uM” value was -55.2%.
